{"source": "PubChem BioAssay (NCI)", "key": {"[1]": {"test": "NCI Yeast Anticancer Drug Screen. Data for the rad52 strain (AID 147);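 also: 0% = growth of vehicle-treated control cultures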", "conditions": "S. cerevisiae rad52 mutant growth inhibition, stronger effect = higher value", "summary_of_the_method": "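Growth of repair-deficient yeast cells was compared between compound-treated and vehicle-treated cultures to give percent inhibition.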"}, "[2]": {"test": "NCI Yeast Anticancer Drug Screen. Data for the wt1 strain (AID 149);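 also: 0% = growth of vehicle-treated wt1 cultures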", "conditions": "S. cerevisiae wt1 strain (SPY 50644) growth inhibition, stronger effect = higher value", "summary_of_the_method": "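Yeast wt1 strain exposed to compounds; growth inhibition measured relative to vehicle-treated controls.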"}, "[3]": {"test": "NCI Yeast Anticancer Drug Screen. Data for the rad50EPP+ strain (AID 151);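 also: 0% = growth of vehicle-treated control cultures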", "conditions": "S. cerevisiae rad50 mutant strain, stronger effect = higher value", "summary_of_the_method": "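Measured: growth inhibition of rad50EPP+ yeast. Reference: vehicle-treated controls. Screen uses strains with defined genetic alterations in DNA damage repair or cell cycle control.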"}, "[4]": {"test": "NCI Yeast Anticancer Drug Screen. Data for the mgt1 strain (AID 153)", "conditions": "S. cerevisiae mgt1 mutant growth inhibition, stronger effect = higher value", "summary_of_the_method": "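Compounds were applied to mgt1 mutant yeast, and growth was then compared against vehicle-treated control cultures to give percent inhibition.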"}, "[5]": {"test": "NCI Yeast Anticancer Drug Screen. Data for the rad50 strain (AID 155);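 also: 0% = growth of vehicle-only cultures of the same strain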", "conditions": "S. cerevisiae rad50 strain growth inhibition, stronger effect = higher value", "summary_of_the_method": "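Yeast carrying a defined DNA repair defect were exposed to test compounds, and growth was compared with vehicle-treated controls to give percent inhibition.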"}, "[6]": {"test": "NCI Yeast Anticancer Drug Screen. Data for the mec2-1 strain (AID 157)", "conditions": "S. cerevisiae mec2-1 strain, stronger effect = higher value", "summary_of_the_method": "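Compounds were applied to mec2-1 yeast cells. Their growth was then compared with that of vehicle-treated cultures to give growth inhibition.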"}, "[7]": {"test": "NCI Yeast Anticancer Drug Screen. Data for the sgs1 mgt1 strain (AID 161);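 also: 0% = growth of cultures given vehicle only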", "conditions": "S. cerevisiae sgs1 mgt1 strain, stronger effect = higher value", "summary_of_the_method": "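Yeast cells carrying a defined DNA-repair defect were exposed to test compounds. Growth inhibition was measured relative to vehicle-treated controls.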"}, "[8]": {"test": "NCI Yeast Anticancer Drug Screen. Data for the CLN2oe strain (AID 163);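 also: 0% = growth of vehicle-only control cultures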", "conditions": "S. cerevisiae CLN2oe strain, stronger effect = higher value", "summary_of_the_method": "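Cells of an engineered yeast line with disturbed cell-cycle regulation are treated with compound. Inhibition of growth is then calculated relative to the vehicle-treated reference.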"}, "[9]": {"test": "NCI Yeast Anticancer Drug Screen. Data for the cln2 rad14 strain (AID 165);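 also: 0% = growth equal to vehicle treated cultures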", "conditions": "S. cerevisiae cln2 rad14 strain, stronger effect = higher value", "summary_of_the_method": "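Strain: cln2 rad14 yeast, altered in cell cycle control and DNA damage repair. Read-out: growth inhibition vs vehicle.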"}, "[10]": {"test": "NCI Yeast Anticancer Drug Screen. Data for the bub3 strain (AID 167)", "conditions": "S. cerevisiae bub3 mutant strain, stronger effect = higher value", "summary_of_the_method": "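Compounds were applied to a genetically altered yeast strain carrying a cell-cycle control defect. Growth inhibition was scored against vehicle-treated controls.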"}, "[11]": {"test": "NCI Yeast Anticancer Drug Screen. Data for the wt2 strain (AID 169);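 also: 0% = growth of vehicle-treated yeast cultures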", "conditions": "S. cerevisiae wt2 strain growth inhibition, stronger effect = higher value", "summary_of_the_method": "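Growth of compound-treated yeast is measured and expressed as inhibition relative to vehicle-only controls.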"}, "[12]": {"test": "NCI Yeast Anticancer Drug Screen. Data for the sgs1 strain (AID 173);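 also: 0% = growth of vehicle-only control cultures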", "conditions": "S. cerevisiae sgs1 mutant, stronger effect = higher value", "summary_of_the_method": "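Strain with an altered DNA repair or cell cycle pathway exposed to compound. Growth then measured. Value = inhibition versus vehicle control.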"}, "[13]": {"test": "NCI Yeast Anticancer Drug Screen. Data for the mlh1 rad18 strain (AID 175)", "conditions": "S. cerevisiae mlh1 rad18 strain growth inhibition, stronger effect = higher value", "summary_of_the_method": "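A repair-deficient yeast strain is exposed to test compound, and growth is scored relative to vehicle-treated controls.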"}, "[14]": {"test": "NCI Yeast Anticancer Drug Screen. Data for the rad18 strain (AID 177)", "conditions": "S. cerevisiae rad18 mutant growth inhibition, stronger effect = higher value", "summary_of_the_method": "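DNA-repair-defective yeast; compound treatment; growth inhibition scored against vehicle.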"}, "[15]": {"conditions": "at 5.0 µM (retest, dose inferred, filed as 0.5)"}, "[16]": {"conditions": "at 50.0 µM (retest, dose inferred, filed as 5.0)"}}, "note": "Values joined by “and” are separate entries in the source; they are usually repeats but may differ in a detail not shown here. Equal values may be shown once. About 79,000 compounds went through this panel and 15% of them were active in at least one assay; those are over-represented in the sample as a whole. Where a structure was tested more than once in an assay, its records may differ in their call. Active and inactive are the calls of the source. Rule as the data show it: active = growth inhibition above about 70%; inactive = the rest.", "data": [{"smiles": "O=C(NNc1ccccc1)C(O)C(O)C(O)C(O)C(O)CO", "note": "(stereo not drawn)", "values": [{"measurement": "growth inhibition", "setting": "[1]; at 1.2 µM", "value": "3% (inactive)"}, {"measurement": "growth inhibition", "setting": "[1]; at 3.7 µM", "value": "11% (inactive)"}, {"measurement": "growth inhibition", "setting": "[1]; at 11.0 µM", "value": "29% (inactive)"}, {"measurement": "growth inhibition", "setting": "[1]; at 33.0 µM", "value": "53% (inactive)"}, {"measurement": "growth inhibition", "setting": "[1]; at 100.0 µM", "value": "93% (active)"}, {"measurement": "growth inhibition", "setting": "[2]; at 1.2 µM", "value": "4% (inactive)"}, {"measurement": "growth inhibition", "setting": "[2]; at 3.7 µM", "value": "12% (inactive)"}, {"measurement": "growth inhibition", "setting": "[2]; at 11.0 µM", "value": "31% (inactive)"}, {"measurement": "growth inhibition", "setting": "[2]; at 33.0 µM", "value": "52% (inactive)"}, {"measurement": "growth inhibition", "setting": "[2]; at 100.0 µM", "value": "70% (active)"}, {"measurement": "growth inhibition", "setting": "[3]; at 1.2 µM", "value": "9% (inactive)"}, {"measurement": "growth inhibition", "setting": "[3]; at 3.7 µM", "value": "29% (inactive)"}, {"measurement": "growth inhibition", "setting": "[3]; at 11.0 µM", "value": "43% (inactive)"}, {"measurement": "growth inhibition", "setting": "[3]; at 33.0 µM", "value": "64% (inactive)"}, {"measurement": "growth inhibition", "setting": "[3]; at 100.0 µM", "value": "86% (active)"}, {"measurement": "growth inhibition", "setting": "[4]; at 1.2 µM", "value": "6% (inactive)"}, {"measurement": "growth inhibition", "setting": "[4]; at 3.7 µM", "value": "12% (inactive)"}, {"measurement": "growth inhibition", "setting": "[4]; at 11.0 µM", "value": "23% (inactive)"}, {"measurement": "growth inhibition", "setting": "[4]; at 33.0 µM", "value": "50% (inactive)"}, {"measurement": "growth inhibition", "setting": "[4]; at 100.0 µM", "value": "88% (active)"}, {"measurement": "growth inhibition", "setting": "[5]; at 1.2 µM", "value": "5% (inactive)"}, {"measurement": "growth inhibition", "setting": "[5]; at 3.7 µM", "value": "7% (inactive)"}, {"measurement": "growth inhibition", "setting": "[5]; [15]", "value": "24% (inactive) and 10% (inactive)"}, {"measurement": "growth inhibition", "setting": "[5]; at 11.0 µM", "value": "21% (inactive)"}, {"measurement": "growth inhibition", "setting": "[5]; at 33.0 µM", "value": "40% (inactive)"}, {"measurement": "growth inhibition", "setting": "[5]; [16]", "value": "48% (inactive) and 56% (inactive) and 87% (active)"}, {"measurement": "growth inhibition", "setting": "[5]; at 50.0 µM", "value": "91.7% (active) and 24.9% (inactive) and 57.1% (inactive)"}, {"measurement": "growth inhibition", "setting": "[5]; at 100.0 µM", "value": "84% (active)"}, {"measurement": "growth inhibition", "setting": "[6]; at 1.2 µM", "value": "-2% (inactive)"}, {"measurement": "growth inhibition", "setting": "[6]; at 3.7 µM", "value": "2% (inactive)"}, {"measurement": "growth inhibition", "setting": "[6]; [15]", "value": "-5% (inactive) and 6% (inactive) and 1% (inactive)"}, {"measurement": "growth inhibition", "setting": "[6]; at 11.0 µM", "value": "31% (inactive)"}, {"measurement": "growth inhibition", "setting": "[6]; at 33.0 µM", "value": "52% (inactive)"}, {"measurement": "growth inhibition", "setting": "[6]; [16]", "value": "39% (inactive) and 48% (inactive) and 87% (active)"}, {"measurement": "growth inhibition", "setting": "[6]; at 50.0 µM", "value": "51.7% (inactive) and 26.8% (inactive) and 80.2% (active)"}, {"measurement": "growth inhibition", "setting": "[6]; at 100.0 µM", "value": "82% (active)"}, {"measurement": "growth inhibition", "setting": "[7]; [15]", "value": "-10% (inactive) and 9% (inactive) and 13% (inactive)"}, {"measurement": "growth inhibition", "setting": "[7]; [16]", "value": "35% (inactive) and 52% (inactive) and 71% (active)"}, {"measurement": "growth inhibition", "setting": "[7]; at 50.0 µM", "value": "78.5% (active) and 54.9% (inactive) and 60.7% (inactive)"}, {"measurement": "growth inhibition", "setting": "[8]; at 1.2 µM", "value": "-2% (inactive)"}, {"measurement": "growth inhibition", "setting": "[8]; at 3.7 µM", "value": "3% (inactive)"}, {"measurement": "growth inhibition", "setting": "[8]; at 11.0 µM", "value": "22% (inactive)"}, {"measurement": "growth inhibition", "setting": "[8]; at 33.0 µM", "value": "52% (inactive)"}, {"measurement": "growth inhibition", "setting": "[8]; at 100.0 µM", "value": "76% (active)"}, {"measurement": "growth inhibition", "setting": "[9]; [15]", "value": "4% (inactive) and 3% (inactive)"}, {"measurement": "growth inhibition", "setting": "[9]; [16]", "value": "54% (inactive) and 48% (inactive) and 81% (active)"}, {"measurement": "growth inhibition", "setting": "[9]; at 50.0 µM", "value": "54.4% (inactive) and 55.3% (inactive) and 78.8% (active)"}, {"measurement": "growth inhibition", "setting": "[10]; at 1.2 µM", "value": "-3% (inactive)"}, {"measurement": "growth inhibition", "setting": "[10]; at 3.7 µM", "value": "0% (inactive)"}, {"measurement": "growth inhibition", "setting": "[10]; [15]", "value": "-1% (inactive) and 10% (inactive) and 14% (inactive)"}, {"measurement": "growth inhibition", "setting": "[10]; at 11.0 µM", "value": "33% (inactive)"}, {"measurement": "growth inhibition", "setting": "[10]; at 33.0 µM", "value": "75% (active)"}, {"measurement": "growth inhibition", "setting": "[10]; [16]", "value": "38% (inactive) and 79% (active) and 90% (active)"}, {"measurement": "growth inhibition", "setting": "[10]; at 50.0 µM", "value": "96.8% (active) and 45.6% (inactive) and 87.4% (active)"}, {"measurement": "growth inhibition", "setting": "[10]; at 100.0 µM", "value": "92% (active)"}, {"measurement": "growth inhibition", "setting": "[11]; at 1.2 µM", "value": "2% (inactive)"}, {"measurement": "growth inhibition", "setting": "[11]; at 3.7 µM", "value": "12% (inactive)"}, {"measurement": "growth inhibition", "setting": "[11]; at 11.0 µM", "value": "28% (inactive)"}, {"measurement": "growth inhibition", "setting": "[11]; at 33.0 µM", "value": "39% (inactive)"}, {"measurement": "growth inhibition", "setting": "[11]; at 100.0 µM", "value": "80% (active)"}, {"measurement": "growth inhibition", "setting": "[12]; at 1.2 µM", "value": "2% (inactive)"}, {"measurement": "growth inhibition", "setting": "[12]; at 3.7 µM", "value": "10% (inactive)"}, {"measurement": "growth inhibition", "setting": "[12]; at 11.0 µM", "value": "37% (inactive)"}, {"measurement": "growth inhibition", "setting": "[12]; at 33.0 µM", "value": "67% (inactive)"}, {"measurement": "growth inhibition", "setting": "[12]; at 100.0 µM", "value": "94% (active)"}, {"measurement": "growth inhibition", "setting": "[13]; [15]", "value": "23% (inactive) and 28% (inactive) and 26% (inactive)"}, {"measurement": "growth inhibition", "setting": "[13]; [16]", "value": "85% (active) and 87% (active) and 93% (active)"}, {"measurement": "growth inhibition", "setting": "[13]; at 50.0 µM", "value": "86.9% (active) and 85.9% (active) and 95.2% (active)"}, {"measurement": "growth inhibition", "setting": "[14]; at 1.2 µM", "value": "5% (inactive)"}, {"measurement": "growth inhibition", "setting": "[14]; at 3.7 µM", "value": "13% (inactive)"}, {"measurement": "growth inhibition", "setting": "[14]; at 11.0 µM", "value": "39% (inactive)"}, {"measurement": "growth inhibition", "setting": "[14]; at 33.0 µM", "value": "67% (inactive)"}, {"measurement": "growth inhibition", "setting": "[14]; at 100.0 µM", "value": "92% (active)"}]}]}
